Experimental data: PubChem BioAssay AID618 (Sanford-Burnham Center for Chemical Genomics, 2007)
The whole screen tested about 87,000 compounds, of which about 540 (0.62%) were called active. How the calls were made is not given here. This excerpt belongs to a sample that is enriched for actives. Results with a measured potency or affinity are listed apart.

test: inhibitors of MT1-MMP promoter transcription, cell-based, luciferase reporter, luminescence (AID 618); details: MT1-MMP promoter luciferase reporter cells;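 further: actives suppress MT1-MMP promoter-driven transcription so potencies describe inhibitors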

| SMILES | outcome |
| --- | --- |
| Cc1ccc2oc(-c3ccco3)nc2c1 | inactive |
| CCN1C(=O)/C(=C2\C=Cc3ccccc3N2CC)OC1=S | inactive |
| CCCC(=O)Nc1ccc(Cl)c(NC(=O)c2cccnc2)c1 | inactive |
| COC(=O)c1sc(NC(=O)COc2ccc(OC)cc2)nc1C | inactive |
| O=C(NCCCc1ccccc1)c1cnc2n(c1=O)CCS2 | inactive |
| O=C(O)c1cccc(-c2nnn(Cc3ccccc3Cl)n2)c1 | inactive |
| Cc1ccc(CNCc2cc3c(C(C)(C)C)nn(-c4ccccc4)c3[nH]c2=O)cc1 | inactive |
| CCOc1ccccc1NC(=O)CN(c1ccc(OC)cc1)S(=O)(=O)c1c(C)noc1C | inactive |
| O=C(Nc1nc2ccccc2[nH]1)C1CCCO1 (configuration not stated) | inactive |
| COCCN(CC(=O)NCc1ccccc1)C(=O)CCC(=O)Nc1nccs1 | inactive |
| Cc1ccc(C)c(Cn2nnc3c(=O)[nH]c(C4CCN(C(=O)c5cccs5)CC4)nc32)c1 | inactive |
| CCOc1ccc(-c2nnc3n2N=C(c2ccc(OC)cc2)CS3)cc1 | inactive |
| CC1NC(=O)NC1CCCCC(=O)O (configuration not stated) | inactive |
| CCc1cccc(CC)c1NC(=O)CN1CC(C)SC1=NC1CCCCC1 (configuration not stated) | inactive |
| CCN(CC)c1ccc(NC(=O)CCCCCN2C(=O)c3ccccc3C2=O)cc1 | inactive |
| CCc1c(C)nc2ncnn2c1N1CCCC(C(=O)Nc2ccc(NC(C)=O)cc2)C1 (configuration not stated) | inactive |
| Cc1ccc(-c2nc(CS(=O)(=O)CC(=O)NC3CCCCC3C)c(C)o2)cc1 (configuration not stated) | inactive |
| Cc1cc(S(=O)(=O)Nc2ccc(N(C)C)cc2)c(C)s1 | inactive |
| CN(C(=O)c1ccno1)c1nnc(-c2cnccn2)s1 | inactive |
| Cc1noc(C)c1CSc1nc2ccccc2c(=O)n1-c1ccccc1 | inactive |
| O=C(NCCOc1nc(N2CCOCC2)nc(N2CCOCC2)n1)Nc1ccc(Cl)cc1 | inactive |
| CCCOc1ccc(-c2nnc(-c3ccco3)o2)cc1 | inactive |
| COC(=O)Cn1c(C)c(C#N)c2ccccc21 | inactive |
| CC(=O)N(c1ccc(Cl)cc1)c1c[nH]c2ccccc12 | inactive |
| N#C/C(=C\c1ccc[nH]1)Sc1nc2ccccc2s1 | inactive |
| Cc1ccc(NC(=O)N2CCOCC2)c(C)c1 | inactive |

| SMILES | outcome |
| --- | --- |
| CSC(=O)CC(=O)NC(=O)c1ccccc1 | inactive |
| CCOC(=O)C1C2C=CC3(CN(CCc4ccccc4)C(=O)C13)O2 (configuration not stated) | inactive |
| O=c1cc(-c2ccccc2)[nH]c2ccccc12 | inactive |
| CC1(C)CC(=O)C2=C(C1)Nc1ncnn1C2c1ccccn1 (configuration not stated) | inactive |
| Cc1cnc(NC(=O)COc2cccc3c2OC(C)(C)C3)s1 | inactive |
| CN1CCC(NC(=O)c2cccs2)CC1 | inactive |
| CC1(CCc2ccccc2)NC(=O)N(Cc2nnc(-c3ccccc3Br)o2)C1=O (configuration not stated) | inactive |
| Cc1cccc(NC(=O)COC(=O)CNC(=O)C2CCCCC2)c1 | inactive |
| O=C(COc1ccccc1Cl)Nc1ccc(Cl)cn1 | inactive |
| O=C(O)C1CCN(S(=O)(=O)c2ccc(Oc3ccccc3)cc2)CC1 | inactive |
| CN1CCN(c2ccccc2NC(=O)c2ccc(-c3ccccc3)cc2)CC1 | inactive |
| CC(Oc1ccc(Cl)cc1Cl)C(=O)NCc1ccncc1 (configuration not stated) | inactive |
| CC(C)Nc1ncnc2c1cnn2-c1ccccc1 | inactive |
| Cc1cccc(C)c1NC(=O)Cn1c(CN2CCCCC2)nc2ccccc2c1=O | inactive |
| Cc1nnc(SCCn2c(N3CCN(C)CC3)nc3c2c(=O)[nH]c(=O)n3C)s1 | inactive |
| N#CCc1nc2n(n1)Cc1ccccc1-2 | inactive |
| COc1ccc(NC(=O)c2cc(OC)c(OC)c(OC)c2)cn1 | inactive |
| COCCNC(=O)CN1c2ccccc2CC1C (configuration not stated) | inactive |
| Cc1ccc2nc(/C(C#N)=C\c3ccc(N4CCOCC4)o3)[nH]c2c1 | inactive |
| CCOc1ccc(S(=O)(=O)N(C)c2ccc(OCC(=O)N3CCOCC3)cc2)cc1 | inactive |
| Cc1cccc(OCC(=O)Nc2cccc(O)c2)c1 | inactive |
| O=c1[nH]c(NCCO)nc2ncn(Cc3ccccc3)c12 | inactive |
| Cc1ccc(NC(=O)NC(=O)N(c2ccccc2)S(C)(=O)=O)cc1 | inactive |
| COc1ccc(CC(C(=O)Nc2cc(C)ccc2C)/C(N)=N/O)cc1 (configuration not stated) | inactive |
| Nc1nonc1C(=O)NCCNCc1ccccc1OCc1ccccc1F | inactive |
| O=C(O)CCc1nn2cc(-c3ccccc3)nc2[nH]c1=O | inactive |

| SMILES | outcome |
| --- | --- |
| Cc1cc(Oc2ccc(C(C)(C)C)cc2)nc(N2CCOCC2)n1 | inactive |
| COC(=O)C1CCN(C(=O)c2ccc(NC(C)=O)cc2)CC1 | inactive |
| CC(=O)NC1CC2CCCC(C1)N2C(=O)Nc1ccccc1 (configuration not stated) | inactive |
| O=C(CN1CC(c2ccccc2)CC1=O)OCc1ccccc1F (configuration not stated) | inactive |
| Cc1oc(-c2ccc3c(c2)OCCO3)cc1C(=O)NC(CCC(=O)O)C(=O)O (configuration not stated) | inactive |
| Cc1ccc2nc3n(c(=O)c2c1)CCCCC3 | inactive |
| c1ccc(-c2ccc(-c3nc(-c4cccnc4)no3)cc2)cc1 | inactive |
| c1ccc(NC2=Nc3ccccc3CC2)cc1 | inactive |
| O=c1cc(N2CCOCC2)[nH]c(=O)n1-c1ccc(Cl)cc1 | inactive |
| O=C(NCC1COc2ccccc2O1)c1c[nH]c2ccc(S(=O)(=O)N3CCOCC3)cc2c1=O (configuration not stated) | inactive |
| COc1cccc(C(=O)Cn2c(=N)n(C)c3ccccc32)c1 | active |
| Cc1ccc2c(c1)c1c3n2CCCNC3CCC1 (configuration not stated) | inactive |
| Oc1ccc(F)cc1-c1cc(-c2ccc3c(c2)OCCO3)n[nH]1 | inactive |
| CCn1c(=O)c2c(nc3n2CC(C)CN3CCc2ccccc2)n(C)c1=O (configuration not stated) | inactive |
| Cc1ccc2nc3sc(C(=O)N4CCOCC4)c(N)c3cc2c1 | active |
| COc1ccc(CCNc2nnc(Sc3nnnn3-c3ccccc3)s2)cc1OC | active |
| COC(=O)[C@@H]1C[C@@]2(O)[C@H](O)[C@H](O)[C@H](O)C[C@H]2N1Cc1c(F)cccc1Cl | inactive |
| O=C(Nn1cnnc1)c1cc(-c2ccccn2)nc2ccccc12 | inactive |
| CC(=O)N1CCN(CCN=CC2=C(O)CC(c3ccc(Cl)cc3)CC2=O)CC1 (configuration not stated) | inactive |
| Cc1cccc(N2CCN(C(=O)c3ccncc3)CC2)c1C | inactive |
| Cc1cc(C(=O)COC(=O)C2COc3ccccc3O2)c(C)n1CC1CCCO1 (configuration not stated) | inactive |
| CC(=O)Nc1cc(-c2ccc(Cl)cc2)nn1-c1ccccc1 | inactive |
| CCCC(=O)Nc1c(-c2cccs2)c(=O)c2ccccc2n1CC | inactive |
| COc1cccc(C(=O)Nc2ccc(NC(=O)C(C)(C)C)cn2)c1 | active |
| Cc1ccc(C)c(CN2C(=O)C3(OCCCO3)c3ccccc32)c1 | inactive |
